Laboratory results: PubChem BioAssay (NCATS)
A number with no mark means an inactive call. Results filed as inconclusive are left out. Where a call stands in place of a potency, no number is given. The source made the active and inactive calls. Calls come from the whole dose curve; as a rule, active = well fitted curve in the direction sought with a large enough effect; inconclusive = small, poorly fitted or top-dose-only effect, or another doubt; inactive = no such curve, though single readings can be large; an effect the other way counts as inactive or inconclusive.

Columns and labels:
[1] = target: Phospholipid hydroperoxide glutathione peroxidase GPX4 (Homo sapiens) (UniProt P36969); assay: Primary qHTS Assay for Inhibitors of Recombinant Selenoprotein Glutathione Peroxidase 4 (GPX4) (AID 1845192); note: nearly all actives have a fitted effect of over 65% in size; note: potency is the fitted concentration of half-maximal effect
Summary of the method: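 qHTS, GR-coupled: GPX4 200 nM + cpd 30 min RT → GSH 1 mM, NADPH 0.5 mM, GR 100 nM → CHP 0.5 mM start; fluor 340/450 at t0 and t15 min; no-enzyme wells as control.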

[2] = target: Luciferin 4-monooxygenase (Photinus pyralis) (UniProt P08659); assay: Primary firefly luciferase (FLuc) qHTS assay for identification of artifact compounds. (AID 1845220); note: nearly all actives have a fitted effect of over 60% in size
Summary of the method: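 In this counter-screen for luciferase artifacts, test compounds met substrate (10 uM each luciferin and ATP) before 10 nM enzyme started the reaction. Light output was measured 5 min later.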

[3] = Primary fluorescence-based thiol-reactive (MSTI) qHTS assay for identification of artifact compounds. (AID 1845221); note: nearly all actives have a fitted effect of over 65% in size; note: potency is the fitted concentration of half-maximal effect
Summary of the method: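 qHTS titration of compound; 4 uM MSTI, PBS pH 7.4, 2% DMSO; 1 h RT, dark; fluorescence 525/598 nm; normalized to Acetyl-MSTI and MSTI; 4-parameter Hill fit.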

[4] = test system: Nanoluciferase (engineered Oplophorus gracilirostris luciferase); assay: Primary Nanoluciferase (NLuc) qHTS assay for identification of artifact compounds. (AID 1845222);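 note: NLuc secreted into diluted conditioned medium of S16 cells; series mostly up to about 54 µM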
Summary of the method: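 Using secreted nanoluciferase in S16 culture medium (0.22 um filtered, 1:55 dilution), compounds were preincubated 15 min at RT. Signal was generated with Nano-Glo reagent (1:100) over 5 min.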

[5] = target: Glutathione peroxidase 1 (Homo sapiens) (UniProt P07203); assay: Primary qHTS Assay for Inhibitors of Recombinant Selenoprotein Glutathione Peroxidase 1 (GPX1) (AID 1845191); note: nearly all actives have a fitted effect of over 65% in size
Summary of the method: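 GPX1 10 nM, GR 100 nM, GSH 1 mM, NADPH 0.5 mM, CHP 0.5 mM (final). 30-min cpd preincubation, RT. Ex340/Em450 read t=0, t=15 min.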

Chain of Glutathione peroxidase 1 (Homo sapiens) (P07203 whole entry, looked up): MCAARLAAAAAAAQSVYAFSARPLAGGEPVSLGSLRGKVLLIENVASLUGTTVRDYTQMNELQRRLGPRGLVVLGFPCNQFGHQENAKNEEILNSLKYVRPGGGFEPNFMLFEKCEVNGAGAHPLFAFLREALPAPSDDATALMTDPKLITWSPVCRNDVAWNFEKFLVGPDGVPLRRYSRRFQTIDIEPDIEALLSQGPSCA
Chain of Phospholipid hydroperoxide glutathione peroxidase GPX4 (Homo sapiens) (P36969 whole entry, looked up): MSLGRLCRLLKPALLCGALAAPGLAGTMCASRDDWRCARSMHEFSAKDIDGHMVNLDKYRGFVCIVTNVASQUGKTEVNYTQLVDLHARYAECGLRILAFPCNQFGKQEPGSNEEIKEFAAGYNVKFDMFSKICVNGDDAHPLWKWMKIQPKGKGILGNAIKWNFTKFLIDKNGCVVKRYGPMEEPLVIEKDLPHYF

| SMILES | Potency [1] | Potency [2] | Potency [3] | Potency [4] | Potency [5] |
| --- | --- | --- | --- | --- | --- |
| C=C1C[C@@]23CC[C@@H]4[C@](C)(C(=O)O)CCC[C@@]4(C)C2=CC[C@H]1C3 | inactive | inactive | inactive | inactive |  |
| N#CC1C(=O)Nc2scc(-c3ccc(-c4ccccc4O)cc3)c2C1=O (stereo not given) | inactive | inactive | inactive |  |  |
| CN(C)c1cccc(-c2c3c(=O)n(-c4ccccc4Cl)[nH]c3cc(=O)n2C)c1 |  | inactive | 1.89 µM (active) | inactive | inactive |
| Nc1nc(CC(=O)Nc2ccc(CCNCC(O)c3ccccc3)cc2)cs1 (stereo not given) | inactive | inactive | inactive | inactive |  |
| CC(/C=C/C1(O)C(C)(C)CC(O)CC1(C)O)OC1OC(CO)C(O)C(O)C1O (stereo not given) | inactive |  |  | inactive | inactive |
| NC(=O)c1cccc(-c2cc(O)cc(OC(=O)NC3CCCCC3)c2)c1 |  | inactive | inactive | inactive | inactive |
| C/C=C/C=C/C=C/C(=O)O[C@@H]1C=C(CO)C(O)(C(=O)O)[C@@]2(C)CCCC(C)(C)[C@H]12 (stereo not given in full) |  | inactive | inactive | inactive | inactive |
| CC1C/C=C/C=C\CCCCC(O)C/C=C/C(=O)O1 (stereo not given) | inactive | inactive | inactive | inactive |  |
| COc1c2c(c(C)c3c1C(=O)OC3)OC1(C)CC(O)C3(O)C(C)(C)OC(=O)CCC3(C)C1C2 (stereo not given) | inactive | inactive | inactive | inactive |  |
| COc1cccc(-c2ccc([C@@H](Oc3cc(-c4ccc(C[C@H](N)C(=O)O)cc4)nc(N)n3)C(F)(F)F)cc2)c1 |  | inactive | inactive | inactive | inactive |
| COc1ccc2cc(OCC3(C(=O)O)CN(C(=O)c4ccc(F)cc4)C3)ccc2c1 |  | inactive | inactive |  | inactive |
| C=C1CC[C@H]2[C@@](C)(CCC(O)[C@@]2(C)CO)[C@@H]1C/C=C(/C(=O)O)C(O)CO (stereo not given in full) | inactive | inactive | 6.56 µM (active) | inactive |  |
| CC(C)C1=CC2=CCC3[C@](C)(CCC[C@@]3(C)C(=O)O)C2CC1O (stereo not given in full) | inactive | inactive | inactive | inactive |  |
| Cc1nnc(C(C)C)n1C1CC2CCC(C1)N2CCC(NC(=O)C1CCC(F)(F)CC1)c1ccccc1 (stereo not given) | inactive | inactive | inactive | inactive |  |
| CCNC(=O)[C@@H]1CCCN1C(=O)[C@H](CCCN=C(N)N)NC(=O)[C@H](CC(C)C)NC(=O)[C@@H](C)NC(=O)[C@H](Cc1ccc(O)cc1)NC(=O)[C@H](CO)NC(=O)[C@H](Cc1c[nH]c2ccccc12)NC(=O)[C@H](Cc1cnc[nH]1)NC(=O)[C@@H]1CCC(=O)N1 | inactive |  |  | inactive | inactive |
| COc1cc(C(=O)OC[C@H]2O[C@H](O[C@@]3(CO)O[C@@H](CO)[C@H](O)[C@H]3O)[C@H](O)[C@@H](O)[C@@H]2O)ccc1O | inactive | inactive | inactive | inactive |  |
| COC(=O)[C@@H]1C2CC3c4[nH]c5ccccc5c4CCN3CC2CC[C@@H]1O (stereo not given in full) | inactive | inactive | inactive | inactive |  |
| C[C@]12CCC(=O)C=C1CC[C@@H]1[C@@H]2[C@@H](O)C[C@@]2(C)[C@H]1CC[C@]2(O)C(=O)COP(=O)(O)O | 6.31 µM (active) |  |  |  |  |
| CC(=O)OCC1=C[C@H](O)[C@@H]2C(C(=O)O)=CO[C@@H](O[C@@H]3O[C@H](CO)[C@@H](O)[C@H](O)[C@H]3O)[C@H]12 | inactive | inactive | inactive | inactive |  |
| O=C(O)c1cc(=O)c2c3nc4ccccc4oc-3cc(=O)c2[nH]1 | 7.94 µM (active) |  |  |  |  |
| O=C1NC(Cc2ccc(O)cc2)C(=O)N2CCCC12 (stereo not given) | inactive | inactive | inactive | inactive |  |
| O=C1CSC2(CCN(CCCN3c4ccccc4Sc4ccc(Cl)cc43)CC2)N1 | inactive |  |  |  |  |
| CC1=C(CC(=O)O)c2cc(F)ccc2C1=Cc1ccc(S(C)(=O)=O)cc1 | inactive | inactive | inactive | inactive |  |
| CC[C@@H](c1ccc(F)c(F)c1)n1c(C(=O)OC)c(-c2ccno2)[nH]c1=S | inactive | inactive |  | inactive |  |
| O=C(O)CCc1cc2ccoc2cc1O[C@@H]1O[C@H](CO[C@@H]2OC[C@](O)(CO)[C@H]2O)[C@@H](O)[C@H](O)[C@H]1O | inactive | inactive |  | inactive |  |
